From PubChem BioAssay (NCATS) come the findings set out here.

Records with an inconclusive call do not appear. Activity calls are given as the source filed them. Calls come from the whole dose curve; as a rule, active = well fitted inhibition curve with a large enough effect; inconclusive = small, poorly fitted or top-dose-only effect; inactive = flat fitted curve, though single readings scatter.

Holding throughout (experiment): qHTS profiling for inhibitors of Plasmodium falciparum proliferation (AID 504749); note: nearly all actives have a fitted effect of over 60% in size
What all share (conditions): P. falciparum in erythrocytes, SYBR Green DNA, 72 h; series mostly up to 28.7 µM
In general terms: In qHTS, concentration-response curves come from the screen itself.

One experiment relates to CP325. The procedure, abridged: (§1)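 P. falciparum-infected erythrocytes (0.3% parasitemia, 2.5% hematocrit final) were exposed to compounds for 72 h at 37 C in 5% CO2, then lysed with SYBR Green buffer overnight at room temperature; parasite DNA fluorescence was normalized to artemisinin and DMSO controls.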
For another experiment, the system named is CP329. The procedure, abridged:
as §1

The next experiment relates to CP335. The procedure, abridged:
as §1

The subject of the next experiment is DIV14. The procedure, abridged:
as §1

Another experiment relates to DIV17. The procedure, abridged: as §1
A further experiment relates to DIV30. An outline of the steps:
as §1

For another experiment, the system named is Dd2. An outline of the steps: as §1
Another experiment deals with ECU. An outline of the steps: as §1
The test system of a further experiment is GB4. The procedure, abridged:
as §1

The next experiment deals with ICS. An outline of the steps:
as §1

A further experiment deals with P93_24. An outline of the steps: as §1
The test system of another experiment is P94_40. An outline of the steps:
as §1

In a further experiment the test system is CP305. An outline of the steps:
as §1

The next experiment deals with FAB9. The procedure, abridged: as §1
The next experiment concerns HB3. The procedure, abridged:
as §1

In the next experiment the test system is JCK. An outline of the steps: as §1
The subject of the next experiment is N140. An outline of the steps:
as §1

A further experiment has as its system CP315. The procedure, abridged:
as §1

The subject of the next experiment is DFO2036. An outline of the steps:
as §1
Potency is the fitted concentration of half-maximal effect.

As to `CC(=O)c1ccc2c(c1)N(CCCN1CCN(CCO)CC1)c1ccccc1S2`, the Potency in the experiment with CP325 is 16.9 µM (active); in the experiment on CP329, 15.1 µM (active); in the experiment on CP335, 12 µM (active); in the experiment on DIV14, 7.57 µM (active); with DIV17, 12 µM (active); with DIV30, 16.9 µM (active). In addition, the Potency is 12.6 µM (active) in the experiment on Dd2; 12.6 µM (active) in the experiment with ECU; 8.49 µM (active) in the experiment on GB4; 7.94 µM (active) in the experiment on ICS; 8.91 µM (active) in the experiment with P93_24; 10 µM (active) with P94_40.

Consider `Cn1cc(NC(=O)c2cc(NC(=O)c3cc(NC=O)cn3C)cn2C)cc1C(=O)NCCC(=N)N`, for which the Potency is 8.49 µM (active) in the experiment on CP305; 10.7 µM (active) with CP325; 15.1 µM (active) in the experiment on CP329; 8.49 µM (active) in the experiment on CP335; 3.38 µM (active) in the experiment on DIV14; 3.79 µM (active) in the experiment with DIV17. Moreover, the Potency in the experiment on ECU is 10 µM (active); in the experiment on FAB9, 11.2 µM (active); in the experiment on GB4, 7.57 µM (active); in the experiment on HB3 it was 10 µM (active); in the experiment on ICS, 3.55 µM (active); with JCK, 12.6 µM (active). In addition, the Potency in the experiment on N140 is 5.01 µM (active); in the experiment with P93_24, 5.01 µM (active); in the experiment with P94_40, 4.47 µM (active).

As for `CCC(=O)c1ccc2c(c1)N(CCCN1CCN(CCO)CC1)c1ccccc1S2`, the Potency with CP305 was 10.7 µM (active); in the experiment with CP315, 9.53 µM (active); with CP335 it was 6.01 µM (active); in the experiment on DFO2036 it was 8.91 µM (active); in the experiment on DIV14 it was 9.53 µM (active); in the experiment with DIV17, 13.5 µM (active). Further, the Potency in the experiment on DIV30 was 13.5 µM (active); in the experiment with Dd2, 5.62 µM (active); in the experiment with ECU it was 8.91 µM (active); in the experiment with GB4, 9.53 µM (active); in the experiment on HB3, 7.94 µM (active); with ICS, 5.01 µM (active). The Potency with N140 was 8.91 µM (active); in the experiment with P93_24, 8.91 µM (active); in the experiment on P94_40 it was 10 µM (active). For the same compound, in the experiment on JCK, the Potency entry is “inactive”.

As for `CN(C)C(=O)CCSC(SCCC(=O)O)c1cccc(/C=C/c2ccc3ccc(Cl)cc3n2)c1` (stereo not given), the Potency entry in the experiment with CP305, in the experiment on CP315, with CP325, with CP329, in the experiment on FAB9 and with JCK was “inactive” in each case. Further, the Potency in the experiment with ICS is 11.2 µM (active).

For `CCCC(CCC)C(=O)OC1C[C@H]2CC[C@@H](C1)[N+]2(C)C` (stereo not given in full), the Potency is 7.94 µM (active) with ECU and 12.6 µM (active) with ICS. Also, the Potency result with FAB9 and in the experiment on JCK was “inactive” each time.

As for `CC(=O)[O][Al][O]C(C)=O`, the Potency entry with CP315, in the experiment with CP335, with DFO2036, in the experiment on DIV30, with Dd2 and with ECU was “inactive” each time. The Potency entry in the experiment on FAB9, in the experiment on HB3, with ICS, with JCK, in the experiment with N140 and with P93_24 was “inactive” each time. In the experiment with P94_40, the Potency result was “inactive”.

As to `CCOC(=O)c1c[nH]c2cc(OCC(C)C)c(OCC(C)C)cc2c1=O`, the Potency with CP305 is 0.0675 µM (active); in the experiment on CP325 it was 0.0601 µM (active); in the experiment with CP335 it was 0.0675 µM (active); in the experiment with DFO2036, 0.1 µM (active); in the experiment with DIV14 it was 0.151 µM (active); in the experiment on DIV17 it was 0.338 µM (active). For the same compound, the Potency in the experiment on Dd2 was 0.141 µM (active); in the experiment with ECU it was 0.0891 µM (active); in the experiment on FAB9, 0.1 µM (active); in the experiment on GB4, 0.0601 µM (active); in the experiment on HB3, 0.178 µM (active); in the experiment on ICS it was 0.0794 µM (active). Also, the Potency in the experiment with JCK is 0.282 µM (active); in the experiment on N140, 0.141 µM (active); with P93_24, 0.141 µM (active); in the experiment on P94_40 it was 0.126 µM (active).

On to `CNC(=O)[C@H](Cc1c[nH]c2ccccc12)NC(=O)[C@@H](CC(=O)NO)CC(C)C`, for which the Potency entry with CP315 and in the experiment with JCK was “inactive” in each case.

As to `CCCCC/C=C\C/C=C\C/C=C\CCCCC(=O)O`, the Potency entry with CP305, in the experiment on CP315, with CP325, in the experiment with CP329, in the experiment on CP335 and in the experiment on DFO2036 was “inactive” throughout. The Potency result in the experiment with DIV14, in the experiment on DIV17, in the experiment on DIV30, in the experiment on Dd2, in the experiment on ECU and in the experiment with FAB9 was “inactive” in each case. Further, the Potency entry with HB3, with JCK, with N140, with P93_24 and in the experiment with P94_40 was “inactive” throughout.

Turning to `OCCOCCOCCO`, the Potency result in the experiment on CP335, in the experiment with DFO2036, in the experiment on Dd2, with ECU, in the experiment with FAB9 and with HB3 was “inactive” each time. Also, the Potency entry in the experiment with ICS, in the experiment with JCK, with N140, in the experiment on P93_24 and in the experiment on P94_40 was “inactive” in each case.

As to `CCN(CC)CCC(=O)N1c2ccccc2Sc2ccc(Cl)cc21`, the Potency in the experiment with DIV14 was 5.36 µM (active); in the experiment on DIV17 it was 8.49 µM (active); with Dd2, 5.62 µM (active); in the experiment with P93_24, 3.98 µM (active); with P94_40 it was 5.01 µM (active). The Potency entry in the experiment on JCK and in the experiment with N140 was “inactive” throughout.

On to `CS(=O)(=O)c1ccc([C@@H](O)[C@@H](COC(=O)CN)NC(=O)C(Cl)Cl)cc1`, for which the Potency entry in the experiment with DIV14, with DIV17, in the experiment on DIV30, in the experiment on ECU, in the experiment with FAB9 and in the experiment on HB3 was “inactive” in each case. The Potency result with JCK and in the experiment on N140 was “inactive” each time. Moreover, the Potency with Dd2 was 6.31 µM (active).

On to `Oc1cccc(O)c1O`, for which the Potency result in the experiment on CP315, in the experiment with DFO2036, in the experiment with DIV30, in the experiment on FAB9, in the experiment on JCK and in the experiment on N140 was “inactive” in each case. Further, the Potency in the experiment with DIV17 was 9.53 µM (active); in the experiment with ICS, 3.98 µM (active).

As to `CCOC(=O)Cc1ccc(-c2ccccc2)cc1`, the Potency entry in the experiment on CP305, in the experiment on CP315, with CP325, with CP329, with DIV14 and with DIV17 was “inactive” each time. Further, the Potency entry in the experiment with Dd2, in the experiment with ECU, in the experiment with FAB9, in the experiment on GB4, in the experiment with HB3 and with ICS was “inactive” in each case. The Potency entry in the experiment on JCK, with P93_24 and with P94_40 was “inactive” in each case. Further, the Potency in the experiment with N140 is 0.224 µM (active).

Take `Cc1cccc(C)c1NC(=O)C1CCCCN1C` (stereo not given): the Potency entry in the experiment with CP305, with CP315, in the experiment with CP325, in the experiment with CP329, in the experiment on CP335 and with DFO2036 was “inactive” each time. Besides, the Potency entry in the experiment with DIV14, in the experiment on DIV17, in the experiment with DIV30, with Dd2, in the experiment on ECU and in the experiment with FAB9 was “inactive” throughout. Also, the Potency entry in the experiment on HB3, in the experiment on ICS, in the experiment with JCK, in the experiment on N140, in the experiment with P93_24 and with P94_40 was “inactive” each time.

Take `OCc1ccccc1`: the Potency entry with CP315 and in the experiment with CP329 was “inactive” in each case. Also, the Potency in the experiment on ICS was 2.24 µM (active).

In the case of `C=CC[N+]1([C@H]2C[C@H]3[C@@H]4CC[C@H]5C[C@H](O)[C@@H](N6CCOCC6)C[C@]5(C)[C@H]4CC[C@]3(C)[C@H]2OC(C)=O)CCCC1`, the Potency in the experiment with CP335 was 12 µM (active); in the experiment on Dd2 it was 10 µM (active); in the experiment on P94_40, 8.91 µM (active). Further, the Potency result with DIV14, in the experiment with DIV17, in the experiment on FAB9 and in the experiment on JCK was “inactive” each time.

`NC(N)=NCC1COc2ccccc2O1` (stereo not given): the Potency result in the experiment on CP315, with DIV14, in the experiment on DIV30, in the experiment with ECU, in the experiment on FAB9 and with JCK was “inactive” each time. The Potency entry in the experiment on N140 and with P94_40 was “inactive” each time.

With `CC(C)C1=CC2=CC[C@@H]3[C@](C)(CCC[C@@]3(C)C(=O)O)[C@H]2CC1`, the Potency entry with CP335, in the experiment with DFO2036, in the experiment on Dd2, with ECU, in the experiment with FAB9 and with HB3 was “inactive” each time. Moreover, the Potency result in the experiment on ICS, in the experiment with JCK, in the experiment on N140, with P93_24 and in the experiment on P94_40 was “inactive” each time.
